# Reference: paper PMC4336329 (PLoS ONE, 2015)
# In all, about 310,000 compounds went through this assay and about 14,000 (4.5%) showed an effect of 50% or more. The effect is printed as a negative number. For the sample, strong results were picked, then their nearest neighbours and some compounds at random.
# Molecular target: human ether-à-go-go-related gene (hERG) potassium channel (human, UniProt Q12809)
# Assay: primary screen, population patch clamp on CHO cells stably expressing hERG; higher = less effect of the substance
# 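Also: peak tail current of the secondary pulse compared with the same well before compound.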
# human ether-à-go-go-related gene (hERG) potassium channel, sequence (Q12809 whole entry, looked up): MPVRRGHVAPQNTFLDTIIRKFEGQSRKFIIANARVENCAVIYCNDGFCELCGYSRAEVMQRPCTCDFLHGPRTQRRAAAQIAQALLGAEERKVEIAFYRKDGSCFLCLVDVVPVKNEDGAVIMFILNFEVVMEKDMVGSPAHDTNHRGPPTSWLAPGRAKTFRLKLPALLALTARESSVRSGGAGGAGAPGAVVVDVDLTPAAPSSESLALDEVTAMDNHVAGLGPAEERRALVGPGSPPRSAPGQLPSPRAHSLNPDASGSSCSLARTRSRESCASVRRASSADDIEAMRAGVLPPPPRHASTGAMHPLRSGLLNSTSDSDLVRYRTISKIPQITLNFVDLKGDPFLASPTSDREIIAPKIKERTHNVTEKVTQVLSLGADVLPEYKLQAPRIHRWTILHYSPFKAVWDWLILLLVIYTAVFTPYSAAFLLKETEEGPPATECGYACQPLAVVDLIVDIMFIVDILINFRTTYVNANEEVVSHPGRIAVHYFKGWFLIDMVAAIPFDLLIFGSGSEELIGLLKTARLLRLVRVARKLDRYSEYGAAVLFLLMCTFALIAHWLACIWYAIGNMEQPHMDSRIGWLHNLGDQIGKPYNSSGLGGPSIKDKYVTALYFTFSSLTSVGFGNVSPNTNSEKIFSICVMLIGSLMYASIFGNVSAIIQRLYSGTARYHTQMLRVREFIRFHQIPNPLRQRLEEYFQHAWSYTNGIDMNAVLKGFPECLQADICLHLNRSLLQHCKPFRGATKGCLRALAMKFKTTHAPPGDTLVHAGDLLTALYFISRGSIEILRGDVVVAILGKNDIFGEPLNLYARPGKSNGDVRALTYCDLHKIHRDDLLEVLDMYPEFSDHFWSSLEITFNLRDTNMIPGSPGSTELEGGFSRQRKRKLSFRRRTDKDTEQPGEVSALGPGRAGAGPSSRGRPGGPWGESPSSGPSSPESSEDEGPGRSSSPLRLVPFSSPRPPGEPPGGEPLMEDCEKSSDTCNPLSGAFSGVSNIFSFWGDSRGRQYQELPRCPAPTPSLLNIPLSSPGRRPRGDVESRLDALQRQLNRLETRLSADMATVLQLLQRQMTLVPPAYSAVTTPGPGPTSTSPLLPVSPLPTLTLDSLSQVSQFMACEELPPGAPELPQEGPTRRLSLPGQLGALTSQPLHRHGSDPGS
row,Compound,"hERG current change (%, negative = inhibition) at 10uM [%]"
1,CCN(CC)CC(=O)n1c2c(c3ccccc31)CCCC2,-34.2
2,O=S(=O)(c1ccsc1)N1CC=C(c2ccccc2)CC1,15.7
3,O=C1COc2ccc(C(=O)c3ccccc3C(=O)NCc3ccccc3)cc2N1,-5.41
4,COc1ccc(-c2noc(CN(C)S(=O)(=O)c3ccc(Cl)cc3)n2)cc1OC,-9.85
5,Cc1ccc(C(=O)Nc2nnc(Cc3ccccc3)s2)cc1,9.35
6,O=C(Nc1cccc(S(=O)(=O)Nc2ccc(Cl)cc2)c1)c1ccc(Cl)nc1,19.8
7,CCN(CC)CCNC(=O)c1cn(CC)c2ccc(S(=O)(=O)N3CCOCC3)cc2c1=O,14.6
8,O=C(COc1ccccc1)NNc1nc2c(F)cccc2s1,32.6
9,CCN(CC(=O)Nc1c(F)cccc1F)C(=O)C1CCN(c2ncnc3sc(C)c(C)c23)CC1,-57.8
10,COc1ccc(/C=N/NC(=O)CN(c2ccc(OC)cc2)S(=O)(=O)c2ccccc2)cc1,-7.15
11,COc1ccc(C2/C(=C(\O)c3ccc4c(c3)OCCO4)C(=O)C(=O)N2CCCN(C)C)cc1 (stereo not drawn),17
12,CC(C)CC(c1nnnn1Cc1ccco1)N1CCN(C2CCCC2)CC1.Cl (stereo not drawn),-38.1
13,CCOc1ccc(CC(=O)Nc2ccc(-c3ccc4nnc(C)n4n3)cc2)cc1,-40.4
14,COc1ccc(-c2cc(=O)oc3cc(OC(C)C(=O)O)ccc23)cc1 (stereo not drawn),6.26
15,CCc1ccc(Nc2n[n+](-c3ccccc3)c(-c3cc(OC)c(OC)cc3Br)s2)cc1.[Cl-],-55
16,O=C(NCCNC(=O)c1ccc(-c2ccc(Cl)c(Cl)c2)o1)c1cnccn1,-71.6
17,Cc1nn(Cc2ccccc2Cl)c2sc(C(=O)NCCCn3ccnc3)cc12,-82.6
18,CC(C)(C)OC(=O)NC(Cc1ccccc1)C(=O)O (stereo not drawn),-50.5
19,Cn1cnnc1Sc1cc(N2CCN(S(=O)(=O)c3ccccc3)CC2)ccc1[N+](=O)[O-],-60.5
20,CC(=O)Nc1ccc(OCC(O)CN2CCN(c3ccc(Cl)cc3)CC2)cc1 (stereo not drawn),-52.7
21,COCCCNC(=O)c1oc2ccc(S(=O)(=O)N(C)C3CCCCC3)cc2c1C,-4.45
22,O=C(C1CCC1)N1CCN(S(=O)(=O)c2ccc(F)cc2)CC1,11.4
23,O=C(CN1C(=O)COCC1=O)N1CCOCC1,3.2
24,CC(=O)NS(=O)(=O)c1ccc(NC(=O)COc2ccc(C(=O)c3ccccc3)cc2)cc1,15.8

row,Compound,"hERG current change (%, negative = inhibition) at 10uM [%]"
1,O=C1[C@@H]2C(Cc3ccc(O)cc3)NC3(C(=O)Nc4ccc(F)cc43)[C@@H]2C(=O)N1c1ccc(F)cc1 (stereo partly drawn),10.1
2,COc1ccc(Cn2nnnc2CN2CCC(O)(c3ccc(F)cc3)CC2)cc1,-14.5
3,O=C(NCCc1cn2ccccc2n1)c1ccc(Br)o1,-28.9
4,CC(C)CNC(=O)c1cc([N+](=O)[O-])ccc1N1CCOCC1,4.47
5,CCN(CC)CCNC(=O)c1cc2ccccc2nc1Cl,43.4
6,O=C(O)CSc1ncnc2sc(-c3ccccc3)cc12,23.6
7,CNC(=O)c1cc2cc(Cc3ccccc3Cl)ccc2oc1=O,1.75
8,Cc1ccc(CN2CCN(CC(C)C)C(CCO)C2)s1 (stereo not drawn),-21.5
9,O=C(/C=C/c1ccc(Cl)cc1)NCCCn1ccnc1,-55.8
10,COc1ccc(C(=O)N2CCN(CCNC(=O)C(=O)Nc3ccc(Br)cc3)CC2)cc1,-80
11,Cc1cccc(Nc2nn3c(=O)c4ccccc4nc3s2)c1,23.6
12,CC(C)(C)c1ccc(O)c(N)c1,8.01
13,Cc1cc(N/N=C/c2ccc(O)cc2O)c2ccccc2n1,4.97
14,O=C(CN1CCN(Cc2ccccc2Cl)CC1)N/N=C/C=C/c1ccco1,-68.5
15,O=C(CSC1=NNC(c2ccccn2)S1)Nc1cccc(Cl)c1 (stereo not drawn),12.6
16,COCCn1c(SCC(=O)Nc2c(C)n(C)n(-c3ccccc3)c2=O)nnc1-c1ccncc1,5.95
17,c1ccc(Oc2cccc(OCCn3cncn3)c2)cc1,-12.7
18,Cc1cccc(-n2c(O)c(C=NC3CCS(=O)(=O)C3)c3ccccc3c2=O)c1C (stereo not drawn),-54.1
19,COc1cccc(OC)c1C(=O)Nc1ccccc1N1CCCCC1,-17.4
20,COc1ccc(CN(CC(=O)NCc2ccccc2)C(=O)CCC(=O)Nc2cc(C)ccn2)cc1,-17.2
21,CCOC(=O)C1(CC2CCCCO2)CCN(Cc2nccn2-c2ccc(OC)cc2)CC1 (stereo not drawn),-5.78
22,Cc1ccn2c(C(=O)N/N=C\c3ccccc3[N+](=O)[O-])c(C)nc2c1,-27.2
23,CCn1c(-c2cc(-c3ccc(C)cc3)nc3ccccc23)n[nH]c1=S,11.4
24,O=C(NNC(=O)c1ccc(-n2cncn2)c([N+](=O)[O-])c1)c1ccccc1,9.34

row,Compound,"hERG current change (%, negative = inhibition) at 10uM [%]"
1,COC(=O)c1n[nH]n(-c2ccc(F)c(Cl)c2)c1=O,9.84
2,O=C(CCn1nc(-c2ccccc2)ccc1=O)N1CCN(c2ccccc2)CC1,-11.2
3,COc1ccc(CNC(=O)c2coc(=O)c3ccccc23)cc1,-27.3
4,Cc1cc(C)nc(SCc2ccc(C(=O)N/N=C/c3cccnc3)cc2)n1,-17.3
5,COCc1ccc(CN2CCCC(CCC(=O)NCc3cccc(OC)c3)C2)o1 (stereo not drawn),-23.5
6,CSc1cccc(NC(C)C(=O)NCc2ccccc2)c1 (stereo not drawn),2.74
7,COC(=O)Cc1[nH]nc2c1C(c1c[nH]c3ccccc13)C(C#N)=C(N)O2 (stereo not drawn),17.8
8,COc1ccccc1N1CCN(Cc2nnnn2CCc2ccccc2)CC1.Cl,8.3
9,CCc1nc(N2CCN(C(=O)c3ccco3)CC2)c(C#N)c2c1COC(C)(C)C2,-52.1
10,COCCN=C1Sc2nc3ccc(C)cc3cc2CN1Cc1cccs1,-11.1
11,Cc1c(C#N)c(NC(=O)CCl)n(Cc2ccccc2)c1C,31.1
12,COc1cc2c(cc1OC)C(C)N(C(=O)CCN1C(=O)C3C4C=CC(C4)C3C1=O)CC2 (stereo not drawn),16
13,O=C(Cc1ccc(Cl)cc1)Nc1cccc(S(=O)(=O)Nc2ccccc2F)c1,11.9
14,O=C(CCCCCN1C(=O)[C@@H]2Cc3ccccc3CN2C1=O)Nc1cccc(F)c1,-67.9
15,O=C(c1ccccc1F)N1CCN(c2ncccn2)CC1,3.24
16,N#CCCN(Cc1cccnc1)C(=O)Nc1ccc(Cl)c(Cl)c1,-26
17,CCOCc1nnc(NC(=O)C2CC(=O)N(CCc3ccc(F)cc3)C2)s1 (stereo not drawn),5.97
18,Cc1ccc(-c2cc(-c3ccccc3)c(C#N)c(Br)n2)cc1,-4.18
19,CC(=O)c1ccc(-n2cc(-c3ccc(C(C)(C)C)cc3)[n+]3c2SCCC3)cc1.[Br-],-30.1
20,CC(C)(C)n1nnnc1C(c1ccc2ncccc2c1)N1CCC(O)CC1 (stereo not drawn),12.4
21,CC1(C)CC(NC(=O)c2ccc(Cl)cc2Cl)CC(C)(C)N1,2.81
22,COc1ccccc1/C=C/C(=O)N1CCC(c2ccccc2)C1 (stereo not drawn),-4.29
23,Cc1nc(N2CCN(c3ccccn3)CC2)c2c(C)c(C(=O)Nc3ccc(F)cc3F)sc2n1,-57.9
24,CCCN1CNC(=S)N(CC2CCCO2)C1 (stereo not drawn),5.19

row,Compound,"hERG current change (%, negative = inhibition) at 10uM [%]"
1,COc1ccc(OCc2cc(C(=O)NCC(C)Oc3cccnc3)no2)c(Cl)c1 (stereo not drawn),-52.6
2,O=C(NC(=S)NCc1ccccc1)c1ccc(Br)o1,-7.42
3,O=S(=O)(NCC(c1cccnc1)N1CCN(Cc2ccccc2)CC1)c1ccc(F)cc1 (stereo not drawn),-65
4,O=C(NCCO)c1ccc(-c2nnc(Nc3ccc(O)cc3)c3ccccc23)cc1,16.8
5,COc1ccc(N2CCN(CC(O)COc3ccc(C)cc3C)CC2)cc1.Cl (stereo not drawn),-67.8
6,O=C(C1CC(=O)N(c2ccc(F)cc2)C1)N1CCC(c2nc3ccccc3[nH]2)CC1 (stereo not drawn),-63.8
7,O=C1CC2(CCN(S(=O)(=O)c3ccccc3F)CC2)Oc2ccccc21,-84.6
8,CC(=O)c1ccc(OCc2cc(C(=O)NC3CCCCC3)no2)cc1,5.17
9,Cc1cc(NC(=O)C2CCN(S(=O)(=O)Cc3ccccc3)CC2)ccc1-n1cnnn1,-9.11
10,O=C(Nc1ccc(S(=O)(=O)Nc2ncccn2)cc1)C12CC3CC(CC(C3)C1)C2,13.4
11,CCc1cccc(NC(=O)CN(c2ccc(C)cc2)S(=O)(=O)c2c(C)noc2C)c1,8.14
12,CCC1C(=O)C(CC)C(c2ccccc2)NC1c1ccccc1 (stereo not drawn),11.9
13,O=C(c1cnccn1)N1CCN(C/C=C/c2ccccc2)CC1,-16.6
14,O=C1c2cccc3cccc(c23)C(=O)N1CCN1CCN(C(=S)Nc2ccc(Cl)cc2)CC1,16.4
15,O=C(C1CCCN(S(=O)(=O)c2ccccc2)C1)N1CCCCC1 (stereo not drawn),7.94
16,O=C(N/N=C/c1ccc[nH]1)c1ccc(O)cc1,19.6
17,O=C(CN1C(=O)NC(c2ccccc2)(c2ccccc2)C1=O)NCc1ccccc1,-31
18,Cn1c(SCC(=O)OCc2ccccc2)nnc1-c1ccco1,0.0583
19,COc1ccc(OC)c(NC(=O)C2CCCN(S(=O)(=O)c3ccc(-n4cnnn4)cc3)C2)c1 (stereo not drawn),-12.5
20,COc1ccccc1NC(=O)CSc1nc2nc(C)cc(C)c2c(=O)[nH]1,4.82
21,CCc1cc2c(cc3c(=O)n(CC(=O)NCCCN4CCCCCC4)nc(CC)n32)s1,-72.7
